The list is not random: actives were taken first. Their share in the collection is about 6.8%.
Pf Dd2 inh – blocks growth of Plasmodium falciparum Dd2 parasites; P. falciparum Dd2 growth, SYBR Green, 72 h; hits give low values; activity change, % at 10 µM; actives 2.3% (n = 94,000); AID 1159554; in the data active = activity change below about -80%
C diff growth – blocks growth of Clostridium difficile; Clostridium difficile clinical isolate growth, OD600, 24 h; hits give low values; growth activity, negative = inhibition, % at 16 µg/mL (by protocol); actives 0.25% (n = 86,000); AID 1259249;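 active = mean growth activity at or below -80% and every replicate also at or below -80%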
Tcruzi prolif – T. cruzi proliferation inhibition. T. cruzi beta-gal in NIH3T3, GalScreen luminescence, 90 h. inhibition, % at 8.34 µM. actives 5.9% (n = 77,000). AID 624255;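 active = mean inhibition above about 93%, with at least 55% of replicates each passing it, limit read from the data, passing the limit was not always enough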
Of the large screens only hits and unclear results are named; the others gave an inactive call.

Cn1cnc(S(=O)(=O)N2CCCCN3[C@H](C2)[C@@H](c2ccc(C#CC4CCCC4)cc2)[C@@H]3CO)c1	none
O=C(Nc1ccccc1)N1CCCCN2[C@H](CO)[C@H](c3ccc(C#Cc4cccnc4)cc3)[C@@H]2C1	Pf Dd2 inh -88
Cc1ccc(S(=O)(=O)Nc2ccc3c(c2)C(=O)N([C@H](C)CO)C[C@@H](C)[C@H](CN(C)S(=O)(=O)c2ccc(C)cc2)OCCCC[C@H](C)O3)cc1	none (no result: C diff growth)
CCCC#Cc1ccc([C@H]2[C@H](C#N)N(C(=O)C3CCC3)[C@H]2CO)cc1	none
O=C(NC[C@@H]1CC[C@H]2[C@H](CN2Cc2cc(-c3ccccc3)on2)O1)c1ccc2c(c1)OCO2	Pf Dd2 inh -89.8 (no result: Tcruzi prolif)
C[C@H]1CN([C@@H](C)CO)C(=O)c2cc(C#CCN(C)C)cnc2O[C@H]1CN(C)Cc1ccc(-c2ccccc2)cc1	none (no result: Pf Dd2 inh)
Cc1cccc(-c2ccc([C@H]3[C@H]4CN(C(=O)c5ccncc5)CCCCN4[C@H]3CO)cc2)c1	none
CN1CCN(C(=O)C[C@@H]2CC[C@@H]3[C@H](COc4ccc(NC(=O)c5ccc(F)c(F)c5)cc4C(=O)N3C)O2)CC1	none
CC(C)NC(=O)Nc1cccc2c1O[C@H](CN(C)Cc1ccc(-c3ccccc3)cc1)[C@H](C)CN([C@@H](C)CO)C2=O	Pf Dd2 inh -85
O=C(C1CCCCC1)N1CC2(C1)[C@H](c1ccccc1)[C@H](CO)N2Cc1ccccc1F	none (no result: Tcruzi prolif)
CN1CCN(C(=O)C[C@@H]2C=C[C@H](NC(=O)c3ccc4c(c3)OCO4)[C@@H](CO)O2)CC1	none
C[C@@H]1CN([C@H](C)CO)C(=O)c2c(c3ccccc3n2C)-c2ccccc2CO[C@@H]1CN(C)Cc1cccc2c1OCCCO2	Pf Dd2 inh -84.5 (no result: Tcruzi prolif)
C[C@H](NC(=O)N(C)C[C@@H]1OCc2ccccc2-c2c(n(C)c3ccccc23)C(=O)N([C@@H](C)CO)C[C@@H]1C)c1ccccc1	none
CC(=O)N1[C@@H]2c3cccc(=O)n3C[C@H]1[C@H](CO)[C@H]2C(=O)NC1CCCC1	none (no result: Pf Dd2 inh, C diff growth)
C[C@H](CO)N1C[C@H](C)[C@@H](CN(C)Cc2ccc3c(c2)OCO3)Oc2ccc(NC(=O)Nc3ccccc3)cc2CC1=O	Pf Dd2 inh -83
COCC#Cc1ccc(CC[C@H]2O[C@H]3CC[C@@H](CO)O[C@H]3C[C@@H]2n2cc(C3CC3)nn2)cc1	Pf Dd2 inh -89 (no result: Tcruzi prolif)
C[C@@H]1CCCCO[C@@H](CN(C)Cc2ccc(C(F)(F)F)cc2)[C@H](C)CN([C@@H](C)CO)C(=O)c2cc(NC(=O)Cc3ccccc3)ccc2O1	Pf Dd2 inh -85.8 (no result: C diff growth)
Cc1cccc(S(=O)(=O)N2CC[C@@H]3[C@@H](CO)N(C)c4ccc(-c5ccc(C#N)cc5)cc4[C@@H]32)c1	none
COc1ccc(-c2ccc([C@@H]3[C@@H](C#N)N(C(=O)NC(C)C)[C@H]3CO)cc2)cc1	none
CCS(=O)(=O)N1[C@H](C#N)[C@@H](c2ccc(C#CC(C)C)cc2)[C@@H]1CO	none
Cc1ccc(-c2ccc3c(c2)O[C@@H](CN(C)Cc2ccc(C(=O)O)cc2)[C@H](C)CN([C@@H](C)CO)S3(=O)=O)cc1	none
C[C@@H]1CN([C@@H](C)CO)C(=O)c2cc(NS(C)(=O)=O)ccc2O[C@@H](C)CCCCO[C@H]1CN(C)Cc1ccc(C(=O)O)cc1	none
O=C(c1ccc2c(c1)OCO2)N1CC2(C1)[C@H](c1ccccc1)[C@H](CO)N2C(=O)C1CC1	none (no result: Tcruzi prolif)
O=C(C1CCCC1)N1CCCCN2[C@H](C1)[C@@H](c1ccc(C#CC3CC3)cc1)[C@@H]2CO	none
C[C@@H]1CCCCO[C@H](CN(C)Cc2ccc(C(F)(F)F)cc2)[C@H](C)CN([C@@H](C)CO)C(=O)c2cc(NC(=O)CCCN(C)C)ccc2O1	Pf Dd2 inh -89.0
C[C@H]1CCCCO[C@@H](CN(C)CC2CCCCC2)[C@@H](C)CN([C@@H](C)CO)C(=O)c2cc(NC(=O)CCCN(C)C)ccc2O1	Pf Dd2 inh -88.6
CCCN(C)C[C@@H]1Oc2cc(C#Cc3cccnc3)ccc2S(=O)(=O)N([C@@H](C)CO)C[C@H]1C	Pf Dd2 inh -89
O=C(C[C@H]1CC[C@H]2[C@@H](COC[C@@H](O)CN2CC2CCCCC2)O1)NCc1ccc(F)cc1	none (no result: Pf Dd2 inh)
C[C@@H]1CN([C@H](C)CO)C(=O)c2cccc(NC(=O)Nc3ccc4c(c3)OCO4)c2O[C@@H]1CN(C)Cc1ccc(C(=O)Nc2ccccc2N)cc1	Pf Dd2 inh -91 (no result: C diff growth)
O=C(NC1CCCC1)N1CC2(C1)[C@H](c1ccccc1)[C@@H](CO)N2S(=O)(=O)Cc1ccccc1	none (no result: Tcruzi prolif)
Cc1noc(C)c1S(=O)(=O)Nc1ccc2c(c1)C(=O)N([C@H](C)CO)C[C@@H](C)[C@@H](CN(C)Cc1ccc(C(=O)O)cc1)OCCCC[C@H](C)O2	none
Cc1ccc(S(=O)(=O)N(C)C[C@@H]2Oc3c(NC(=O)c4nc5ccccc5s4)cccc3C(=O)N([C@@H](C)CO)C[C@H]2C)cc1	Pf Dd2 inh -84.8
C[C@@H]1CN([C@H](C)CO)C(=O)c2cc(NC(=O)CCC(F)(F)F)ccc2O[C@@H](C)CCCCO[C@H]1CN(C)C(=O)Nc1cccc2ccccc12	none
COc1ccc(C#Cc2ccc([C@@H]3[C@H]4CN(Cc5ccncc5)CCCCN4[C@H]3CO)cc2)cc1	none
C[C@H]1CN([C@@H](C)CO)C(=O)c2cc(/C=C/c3ccccc3)cnc2O[C@@H]1CN(C)Cc1ccncc1	none
CN(C)C(=O)C[C@H]1CC[C@H]2[C@@H](COC[C@@H](O)CN2C(=O)C2CCCC2)O1	none
COc1ccc(NC(=O)Nc2ccc3c(c2)C(=O)N([C@H](C)CO)C[C@@H](C)[C@H](CN(C)S(=O)(=O)c2c(C)noc2C)OCCCC[C@@H](C)O3)cc1	Pf Dd2 inh -80.5
CC(C)NC(=O)N(C)C[C@H]1Oc2ccc(NS(=O)(=O)c3cn(C)cn3)cc2CC(=O)N([C@H](C)CO)C[C@@H]1C	none
C[C@H]1CN([C@@H](C)CO)C(=O)c2cccc(NC(=O)Nc3ccc(F)cc3)c2O[C@@H]1CN(C)Cc1ccc(C(=O)Nc2ccccc2N)cc1	Pf Dd2 inh -83 (no result: Tcruzi prolif)
COc1ccc(CN2C[C@@H](C)[C@@H](OC)CN(C)C(=O)c3cc(NC(=O)C4CC4)ccc3OC[C@H]2C)cc1	none (no result: C diff growth)
C[C@@H]1CN([C@H](C)CO)C(=O)c2cccc(NC(=O)CCCCCC(=O)Nc3ccccc3N)c2O[C@@H]1CN(C)Cc1ccc(C(F)(F)F)cc1	Pf Dd2 inh -92.1 (no result: Tcruzi prolif)
CCC(=O)N1CC2(CCN(Cc3ccncc3)CC2)c2c(n(C)c3cc(OC)ccc23)[C@@H]1CO	none (no result: Tcruzi prolif)
CCNC(=O)[C@H]1[C@H](CO)[C@H]2Cn3c(ccc(C4=CCCCC4)c3=O)[C@H]2N1C(=O)CC1CC1	none
